Data published in PubChem BioAssay (EPA / NIEHS).
The source made the active and inactive calls. The calls were made as follows: active = hit-call score of the fitted dose curve at least 0.9, where 1 is the maximum; inactive = score below 0.9.

read-out: Interleukin-1 alpha (IL1a), IL1A (gene 3552); assay: BSK_BE3C_IL1a: BioMAP Diversity Plus: BE3C Assay for Interleukin-1 alpha (IL1a) Biomarker Activity (AID 2283016); settings: primary human bronchial epithelial cells; actives raise or lower the signal
Experimental: BSK_BE3C is a cell-based, multiplexed-readout assay that uses bronchial epithelial cell, a human lung primary cell, with measurements taken at 24 hours after chemical dosing in a 96-well plate.BSK_BE3C_IL1a is an assay component measured in the BSK_BE3C assay. It measures IL-1a antibody related to regulation of gene expression using ELISA technology.Data from the assay component BSK_BE3C_IL1a was analyzed into 1 assay endpoint. This assay endpoint, BSK_BE3C_IL1a, was analyzed with bidirectional fitting relative to DMSO as the negative control and baseline of activity. Using a type of binding reporter, gain or loss-of-signal activity can be used to understand changes in the signaling as they relate to the gene IL1A. Furthermore, this assay endpoint can be referred to as a primary readout, because this assay has produced multiple assay endpoints where this one serves a signaling function. To generalize the intended target to other relatable targets, this assay endpoint is annotated to the cytokine intended target family, where the subfamily is interleukins.
The levels of cell surface (or secreted, indicated by the prefix "s") biomarker endpoints were measured by ELISA. Overt cytotoxicity to cells in confluent adherent cultures (all systems other than the BT system) was assessed by measuring total protein levels using sulforhodamine B (SRB) staining in parallel cultures at the time of biomarker measurements, indicated as SRB endpoints. For proliferation assays for adherent cell types, individual cell types are cultured at sub-confluence and relative cell numbers quantified by SRB staining at time points optimized for each system (48 h: 3C and CASM3C systems; 72 h: BT and HDF3CGF systems; 96 h: SAg system). SRB was performed by staining cells with 0.1% SRB after fixation with 10% TCA and reading wells at 560 nm.Viability and proliferation of PBMC (T cells) was quantified by Alamar Blue reduction for the SAg and BT systems. For PBMC viability (referred to as PBMC Cytotoxicity within the assay endpoint names), cells were plated (75,000/well in a 96-well plate) and then chemical samples added for 1 h before addition of activators, SEB and TSST-1 (20 ng/mL final concentration each). Cells were incubated for 90 h. Then, Alamar Blue (20 uL/well) (Invitrogen, Cat DAL1100) was added for 6 h, and the plates were read with a fluorescence microplate reader at 546/580 nm (excitation/emission). For PBMC proliferation, cells were plated and activated as above but incubated for only 16 h prior to addition of Alamar Blue. Plates were read after 6 h.

outcome, inactive:
COC(=O)CC(=O)OC
O=c1[nH]c2ccc(S(=O)CCN3CCC(Cc4ccc(F)cc4)CC3)cc2o1 (stereo not given)
CCCN(C1CCN(C(=O)C2CCNCC2)CC1)[C@@H]1CCc2ccc(OC)cc2C1
CC(C)CC(C)(O)C#CC(C)(O)CC(C)C (stereo not given)
CC(C)=CCCC(C)CCO (stereo not given)
COc1ccc(/C=C/S(=O)(=O)NC(=O)c2ccc(C)cc2Cl)cc1
COCCOCCOCCOC
CCCCCCCCCCCCc1ccccc1
CNS(=O)(=O)c1cc(C(=O)N2CCC(CCN3C4CCC3CC(n3c(C)nc5ccccc53)C4)(c3cccc(F)c3)CC2)c(Cl)cc1F (stereo not given)
Cc1[nH]cnc1C[C@H]1CCc2c(C)c3ccccc3n2C1=O
CCN(C(=O)c1cc(C)cc(OC[C@H](C)Nc2ccncc2)c1)C(C)C
O=C(O)c1cccc(N(Cc2cccnc2)c2ccc(OC(F)F)c(OC(F)F)c2)c1
CC1=CC(=O)CC(C)(C)C1
NC(=O)NO
CC(C)=CCCC(C)=CC=O
CCOCCOCCOCCO
CC(=O)OCCC(C)C
CC(C)CCCCCCOC(=O)c1ccc(C(=O)OCCCCCCC(C)C)c(C(=O)OCCCCCCC(C)C)c1
CCOC(=O)c1ccc(C2CCC(NC[C@H](O)COc3ccc(O)c(NS(C)(=O)=O)c3)CC2)cc1 (stereo not given in full)
CC1(C)C(=O)N(Br)C(=O)N1Br
C=CC(=C)CCC=C(C)C
CCOCCO
Cc1ccc(C)c(O)c1
COc1ccc(-n2nc(C(F)F)cc2-c2ccc(S(C)=O)cc2)cc1 (stereo not given)
O=C(O)c1cc(N=Nc2ccc(S(=O)(=O)Nc3ccccn3)cc2)ccc1O
Cc1c(-c2cccnc2)c2ccccc2n1CCCCC(=O)O
CCCCCCCCCCCCCCCO
COC(=O)c1c(Cl)c(Cl)c(C(=O)OC)c(Cl)c1Cl
COCCOc1cc2cc(C(=O)NC3CCN(C(C)C)CC3)n(CC(=O)Nc3ccc(Cl)cn3)c2cn1
O=C1OC(=O)C2C3C=CC(C3)C12 (stereo not given)
O=C(O)CCN(C1(C(=O)NO)CCCC1)S(=O)(=O)c1ccc(Oc2ccc(F)cc2)cc1
CCCC(=O)OCC
COC(=O)c1ccccc1O
O=c1n(CC2CO2)c(=O)n(CC2CO2)c(=O)n1CC1CO1 (stereo not given)
CCCCC(CC)COC(=O)CCCCCCCCC(=O)OCC(CC)CCCC (stereo not given)
O=C(O)c1cccc(Oc2ccccc2)c1
Nc1nc2ncc(CNc3ccc(C(=O)N[C@@H](CCC(=O)O)C(=O)O)cc3)nc2c(=O)[nH]1

AC50, active:
CCOc1cccc(-n2cc(C(=O)N3CCN(c4cc(C(=O)O)c5ccccc5c4)CC3)nc2-c2ccc(C)cc2)c1 29.2 µM
COc1cccc(-c2ccc(/C=C\CN3CCCCCC3)cc2Cl)c1 29 µM
On1ccccc1=S 4.99 µM
